# Measurements published in the supplement of paper PMC6853941.
# Test system: MCF10A
# Assay: perturbation Mahalanobis distance of morphological profile vs DMSO controls (Mahalanobis distance (SD units)); higher = stronger morphological change, active = 7 or more
# Conditions: screen batch: Batch1_Mahalanobis_Distance; 72 h
# Protocol: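 MCF10A cells were seeded onto drugs dispensed acoustically into 384-well plates, using one dose per drug chosen from its human peak plasma concentration, and incubated for 72 h at 37 °C. Cells were stained for DNA, tubulin and mitochondria and imaged; 78 CellProfiler features were extracted, plate-normalised and compared with DMSO wells.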
row,Structure (SMILES),perturbation Mahalanobis distance
1,C#C[C@]1(O)CC[C@H]2[C@@H]3CCC4=CC(=O)CC[C@@H]4[C@H]3CC[C@@]21CC [Levonorgestrel] (0.24 µM),3.22 (inactive)
2,CCN(CC)C(=S)SSC(=S)N(CC)CC [Disulfiram] (6.7 µM),2.16 (inactive)
3,Nc1nc2ccc(OC(F)(F)F)cc2s1 [Riluzole] (4.3 µM),2.51 (inactive)
4,COc1cc2nc(N3CCN(C(=O)C4CCCO4)CC3)nc(N)c2cc1OC (centres undefined) [Terazosin] (1 µM),2.35 (inactive)
5,COc1ccccc1Oc1c(NS(=O)(=O)c2ccc(C(C)(C)C)cc2)nc(-c2ncccn2)nc1OCCO [Bosentan] (33.6 µM),3.04 (inactive)
6,CCN(CC)Cc1cc(Nc2ccnc3cc(Cl)ccc23)ccc1O [Amodiaquine] (0.7 µM),2.08 (inactive)
7,CN(C)CCCN1c2ccccc2CCc2ccccc21 [Imipramine] (6.2 µM),6.2 (inactive)
8,CC(C)C1CCC(C(=O)N[C@H](Cc2ccccc2)C(=O)O)CC1 (some centres undefined) [Nateglinide] (66.1 µM),2.59 (inactive)
9,NN1CCOC1=O [3-Amino-2-Oxazolidinone] (49 µM),2.59 (inactive)
10,C[C@](N)(Cc1ccc(O)cc1)C(=O)O [Metyrosine] (71.7 µM),3.87 (inactive)
11,C[C@]12C=CC(=O)N[C@@H]1CC[C@@H]1[C@@H]2CC[C@]2(C)[C@@H](C(=O)Nc3cc(C(F)(F)F)ccc3C(F)(F)F)CC[C@@H]12 [Dutasteride] (12 µM),2.35 (inactive)
12,Cc1nnc(C(C)C)n1C1C[C@H]2CC[C@@H](C1)N2CC[C@H](NC(=O)C1CCC(F)(F)CC1)c1ccccc1 (some centres undefined) [Maraviroc] (11.35 µM),2.84 (inactive)
13,Cc1ccc(NC(=O)c2ccc(CN3CCN(C)CC3)cc2)cc1Nc1nccc(-c2cccnc2)n1 [Imatinib] (14 µM),4.06 (inactive)
14,N[C@@H]1CONC1=O [D-Cycloserine] (98 µM),7.56 (active)
15,Nc1ccn([C@@H]2O[C@H](CO)[C@@H](O)[C@@H]2O)c(=O)n1 [Cytarabine] (10.3 µM),12.2 (active)
16,CN(C)C(=O)C(CCN1CCC(O)(c2ccc(Cl)cc2)CC1)(c1ccccc1)c1ccccc1 [Loperamide] (32 µM),3.13 (inactive)
17,OCC(O)COc1ccc(Cl)cc1 (centres undefined) [Chlorphenesin] (83.9 µM),2.63 (inactive)
18,CNC[C@H](O)c1ccc(O)c(O)c1 [Epinephrine] (27.3 µM),2.67 (inactive)
19,CCCCC(F)(F)[C@@]1(O)CC[C@H]2[C@@H](CC(=O)[C@@H]2CCCCCCC(=O)O)O1 [Lubiprostone] (64 µM),2.4 (inactive)
20,Cc1c(OCC(F)(F)F)ccnc1CS(=O)c1nc2ccccc2[nH]1 (centres undefined) [Lansoprazole] (23 µM),4.87 (inactive)

row,Structure (SMILES),perturbation Mahalanobis distance
1,Cc1ccc(Nc2nccc(N(C)c3ccc4c(C)n(C)nc4c3)n2)cc1S(N)(=O)=O [Pazopanib] (132.6 µM),3.25 (inactive)
2,Cc1[nH]c(=O)c(C#N)cc1-c1ccncc1 [Milrinone] (5.9 µM),2.49 (inactive)
3,CC1(C)N=C(N)N=C(N)N1c1ccc(Cl)cc1 [Cycloguanil] (3.4 µM),2.56 (inactive)
4,CN(Cc1cnc2nc(N)nc(N)c2n1)c1ccc(C(=O)N[C@@H](CCC(=O)O)C(=O)O)cc1 [Methotrexate] (0.44 µM),9.23 (active)
5,CCCN[C@H]1CCc2nc(N)sc2C1 [Pramipexole] (0.15 µM),2.79 (inactive)
6,CO/N=C(\C(=O)N[C@@H]1C(=O)N2C(C(=O)O)=C(CSc3nnnn3C)CS[C@H]12)c1csc(N)n1 [Cefmenoxime] (183.8 µM),3.87 (inactive)
7,CN1C(=O)CC(c2ccccc2)C1=O (centres undefined) [Phensuximide] (52.9 µM),3.2 (inactive)
8,CC/C(=C(\c1ccccc1)c1ccc(OCCN(C)C)cc1)c1ccccc1 [Tamoxifen] (6.7 µM),2.61 (inactive)
9,NC(=O)OCC(COC(N)=O)c1ccccc1 [Felbamate] (205.7 µM),2.24 (inactive)
10,NC(=O)[C@@H]1CSSCCC(=O)N[C@@H](CCCCN=C(N)N)C(=O)NCC(=O)N[C@@H](CC(=O)O)C(=O)N[C@@H](Cc2c[nH]c3ccccc23)C(=O)N2CCC[C@H]2C(=O)N1 [Eptifibatide] (5.3 µM),2.23 (inactive)
11,CC(=O)/C(C#N)=C(\O)Nc1ccc(C(F)(F)F)cc1 [Teriflunomide (A77 1726)] (66.9 µM),4.02 (inactive)
12,CN1CCN(CCCN2c3ccccc3Sc3ccc(C(F)(F)F)cc32)CC1 [Trifluoperazine] (0.12 µM),1.97 (inactive)
13,C[C@@](N)(Cc1ccc(O)c(O)c1)C(=O)O [Methyldopa] (118.4 µM),3.81 (inactive)
14,Cc1nc2n(c(=O)c1CCN1CCC(c3noc4cc(F)ccc34)CC1)CCCC2 [Risperidone] (73 µM),2.9 (inactive)
15,O=c1[nH]cc(F)c(=O)[nH]1 [5-Fluorouracil] (2.5 µM),7.34 (active)
16,C1CNCCN1 [Piperazine Hexahydrate] (5.8 µM),2.12 (inactive)
17,CC(=O)S[C@@H]1CC2=CC(=O)CC[C@]2(C)[C@H]2CC[C@@]3(C)[C@@H](CC[C@@]34CCC(=O)O4)[C@H]12 [Spironolactone] (3 µM),3.75 (inactive)
18,OCCN(CCO)c1nc(N2CCCCC2)c2nc(N(CCO)CCO)nc(N3CCCCC3)c2n1 [Dipyridamole] (19.8 µM),2.41 (inactive)
19,CN1CCC(=C2c3ccccc3CCc3cccnc32)CC1 [Azatadine] (0.43 µM),2.42 (inactive)
